This is part of a sample that, as a whole, favours compounds with a hit. Of some 83,000 tested, about 20% had one in any assay.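 Testing used 96-well plates and a 48-hour single-concentration exposure. Example: -40 means 40% of the starting cells died.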 Values without a mark were called inactive. Active and inactive are the calls of the source. Rule for the calls: active = growth percent below 10; inactive = the rest.
What follows are molecules tested on 786-0 renal (assay: NCI-60 one-dose screen, 48 h (100 = growth as untreated, 0 = no growth, -100 = all killed)). Conditions: 10 µM.

Structure (SMILES)	growth
CC(C)=CCc1cc(O)cc2c1OC(C=C(C)C)C1=C2C(=O)C2=C(C1=O)S(=O)(=O)CCN2 (configuration not stated)	80%
N=C(N)c1ccc(-c2ccc(-c3ccccc3)o2)nc1	90.7%
COc1ccc2nc3cc(Cl)ccc3c(NCCNCC(C)O)c2c1 (configuration not stated)	35.5%
N#CCCN1C/C(=C/c2ccc(Br)cc2)C(=O)/C(=C/c2ccc(Br)cc2)C1	-67.9% (active)
O=C(Nc1ccncc1)C(=O)c1cn(S(=O)(=O)c2cccc3ccccc23)c2ccccc12	77.5%
CCn1cc(C(=O)O)c(=O)c2cnc(N3CCCC3)nc21	92.6%
Cc1ccc(NC(=O)Nc2c(Cl)cccc2Cl)cn1	113%
Cc1ccc(NC(=O)CSc2nc3ccccc3c(=O)n2CCc2ccccc2)c(C(=O)O)c1	90.5%
O=C(Nc1ccccc1)Nc1cccc(-n2cc(-c3ccncc3)c(-c3ccc(O)c(Cl)c3)n2)c1	38.5%
COc1ccc(-c2nc(-c3nc4ccc(OC)cc4[nH]3)cc3c2[nH]c2ccccc23)cc1	37.4%
COc1ccc(-c2nc(-c3nc4cc(Cl)c(Cl)cc4[nH]3)c3ccccn23)cc1	0.945% (active)
COc1ccc(/C=C2/CN(C(=O)c3ccc(C)cc3)C/C(=C\c3ccc(OC)cc3)C2=O)cc1	99.9%
COc1cc(-c2cc(/C=C/C(=O)c3ccc(F)c(F)c3)[nH]n2)cc(OC)c1OC	80.5%
COc1ccc(/C(=C2\O[C@@H]([C@H]3COC(C)(C)O3)[C@H]3OC(C)(C)O[C@@H]23)c2cc(OC)c(OC)c(OC)c2)cc1O	101%
CS(=O)(=O)Nc1ccc(Nc2c3ccccc3nc3cc([N+](=O)[O-])ccc23)cc1	6.96% (active)
CCN(CC)CCC(=O)Nc1cccc2c1C(=O)c1c(c(O)c3ccccc3c1O)C2=O	4.91% (active)
COc1ccc(-c2nsc3c2NC(=O)CC3c2ccc(F)cc2)cc1 (configuration not stated)	57.5%
N=c1c2c(-c3ccccc3)c(-c3ccccc3)n(Cc3ccccc3)c2ncn1CCCO	48.3%
CC(C)(C#N)Nc1ccccc1	101%
Cc1cc(O)c(C(C)(C)C)cc1Sc1cc(C(C)(C)C)c(O)cc1C	79.9%
CC/C(=C(/c1ccc(OCCN(C)C)cc1)c1ccc(OC(=O)CCCCC(=O)c2c(C)[nH]c(/C=C3\N=C(c4ccc[nH]4)C=C3OC)c2C)cc1)c1ccccc1	67.4%
C[N+](C)(C)c1ncnc2nc[nH]c12	89.8%
Cc1cc(N(CCCNc2ccnc3cc(Cl)ccc23)Cc2cccs2)nc(Cl)n1	48.2%
N#CCCN(NC(=O)OCc1ccccc1)C(=O)OCc1ccccc1	97.9%
CSc1nn(-c2ccccc2)c2ncnc(Oc3ccccc3)c12	92.9%
CCCCOc1ccc(NC(=O)Nc2nnc(C)s2)cc1	93.5%
O=C1OCC2=C1C(c1cccc(Br)c1)c1cc3c(cc1N2CCO)CCC3 (configuration not stated)	19.1%
